Screens deposited in PubChem BioAssay by several laboratories.
SSB-PriA inh: K. pneumoniae PriA-SSBct interaction inhibition. AlphaScreen SSBct-PriA binding, biotinylated peptide. inhibition, % at 33 µM. 430,000 compounds, 0.6% hits; in the data active = inhibition mostly above about 37%, no sharp cut-off; inactive = mostly below about 20%;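 also: plate controls were negative control peptide for no effect and reference peptide for full effect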
Sa ugtP lethal: kills S. aureus RN4220 lacking UgtP; S. aureus RN4220 ugtP deletion, OD600 growth, 16 h; growth inhibition, % (no concentration beside the values); 330,000 compounds, 0.54% hits; AID 1259309; in the data active = growth inhibition above about 68%;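 also: plate controls were untreated wells for no effect and antibiotic for full effect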
Mtb hypoxia inh: Mtb hypoxia fluorescent reporter inhibition. M. tuberculosis hypoxia-regulated fluorescent reporter, fluorescence. fluorescence inhibition, % (concentration not given with the values). 300,000 compounds, 0.1% hits; in the data active = fluorescence inhibition mostly above about 23%, no sharp cut-off; inactive = mostly below about 17%
CCHF vOTU inh-1: blocks the CCHF virus ovarian tumor domain protease | CCHFV vOTU protease, Pep-AMC fluorescence | inhibition, % at 11.5 µM | 370,000 compounds, 0.55% hits | AID 651958; also: 0% = vehicle wells with enzyme and 100% = no enzyme wells
Sa RN4220 lethal: S. aureus RN4220 growth inhibition; OD600, 16 h; inhibition, % (concentration not given with the values); 330,000 compounds, 0.33% hits; AID 1259311; in the data active = inhibition above about 85%;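 also: plate controls were untreated cells for no effect and reference antibiotic for full effect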
CCHF vOTU inh-2: confirmation of CCHF virus vOTU protease inhibitors. 1,900 compounds, 17% hits. shares compounds with CCHF vOTU inh-1. Recombinant CCHFV vOTU, Pep-AMC fluorescence. inhibition, % at 11.5 µM. AID 686976
The depositor's hits bear a star; nt = not tested or not shown. Shown are actives, neighbours in structure and some others; about 1.4% of the full set was active somewhere. Rule as the data show it, unless noted: active = inhibition above about 30%; inactive = the rest.

SMILES	SSB-PriA inh	Sa ugtP lethal	Mtb hypoxia inh	CCHF vOTU inh-1	Sa RN4220 lethal	CCHF vOTU inh-2
C=Cc1cnc([N+](=O)[O-])n1C	nt	nt	nt	30*	nt	-18
O=C(/C=C/c1ccc([N+](=O)[O-])cc1)Nc1nc(-c2ccc(Cl)s2)cs1	3	nt	nt	nt	nt	nt
COC(=O)C1C[C@@]2(O)C(O)C(O)C(O)CC2N1CC(c1ccccc1)c1ccccc1 (some centres undefined)	nt	1	4	nt	5	nt
Cc1ccc([C@H]2C(C(=O)O)=CC[C@@H](c3ccc(Cl)cc3)N2S(=O)(=O)c2ccc(C)cc2)cc1	8	7	-5	33*	15	0
O=C(CNC(=O)Cc1ccccc1)NCC(=O)OCC(=O)c1cccc2ccccc12	-10	-10	9	31*	5	-16
CC(C)NC1=C(Cl)C(=O)c2ccccc2C1=O	16	64	-3	59*	85	60*
C[C@@H]1CN(c2ccc(N3CCN(C(=O)OC(C)(C)C)C[C@H]3C)cc2C#N)C[C@H](C)O1	nt	nt	nt	17	nt	nt
CC(C)(C)NCCC(O)c1cc(C(F)(F)F)nc2c(C(F)(F)F)cccc12 (centres undefined)	-11	nt	nt	30*	nt	-18
CCCCCCCCN1C(=O)[C@H](CC(=O)N2CCN(C(=O)c3ccco3)CC2)C[C@@]2(C(=O)OC)CC(C)(C)CC=C12	nt	nt	nt	32*	nt	11
CCCCCCCCCOC(=O)C1N2C(=O)[C@@H](NC(=O)COc3ccccc3)[C@H]2SC1(C)C (some centres undefined)	-10	nt	nt	8	nt	nt
Cc1ccc(C(c2sc3ncnn3c2O)N2CCN(c3cccc(Cl)c3)CC2)cc1 (centres undefined)	0	nt	nt	nt	nt	nt
COc1ccc(S(N)(=O)=O)cc1C(=O)OCC(=O)N1CC(=O)Nc2ccccc21	-1	7	9	-1	2	nt
COc1ccc(S(=O)(=O)NC[C@](C)(O)c2ccc(-c3ccccc3)cc2)c(C)c1	0	nt	nt	nt	nt	nt
COC(=O)[C@@]12CCCN1C(c1ccc(-c3ccccc3)cc1)C1C(=O)N(C)C(=O)C12 (some centres undefined)	nt	3	0	nt	4	nt
O=C(N=C1c2ccccc2CN1c1ccccc1)c1cccc([N+](=O)[O-])c1	10	9	3	30*	7	-12
O=C(CSc1nnc(-c2ccccn2)n1Cc1ccco1)Nc1ccccc1F	38	nt	nt	nt	nt	nt
COc1ccc(C(=O)CC(=O)C(=O)NCCc2cccc(C)c2)cc1	8	-1	4	31*	17	-5
CN(C)c1ccc(C(CNC(=O)C(=O)Nc2ccccc2F)N2CCCC2)cc1 (centres undefined)	17	nt	nt	nt	nt	nt
COC(=O)c1ccccc1NC(=O)CCCN1C(=O)c2cccc3cccc(c23)C1=O	-11	nt	nt	nt	nt	nt
C=CCn1c(=C(C#N)c2nnc3n2CCCCC3)sc(=Cc2ccc(O)cc2)c1=O	5	-7	3	nt	1	nt
COc1ccccc1C(=O)N1CC[C@H](S(=O)(=O)c2ccccc2)C1	-8	nt	nt	nt	nt	nt
CC(=O)Nc1ncc(CN2CCNCC2)s1	-9	nt	nt	nt	nt	nt
CNC(=O)CSCc1cnn(-c2ccccc2)c1-n1cccc1	-7	3	3	1	2	nt
CN(Cc1ccc(C(F)(F)F)cc1)C(=O)c1ccc(Oc2ccccc2)cc1	-6	14	0	18	-3	nt
O=C(CSc1nnc(-c2ccccc2Br)o1)Nc1nncs1	-10	7	-6	30*	7	-22
SMILES	SSB-PriA inh	Sa ugtP lethal	Mtb hypoxia inh	CCHF vOTU inh-1	Sa RN4220 lethal	CCHF vOTU inh-2
CCCc1ccc(-c2cc(NC(=O)Cc3c(C)[nH]c4ccccc34)ccc2N(C)c2cccnc2)cc1	nt	nt	nt	39*	nt	-3
O=C(NCc1ccc(N2CCCC2=O)cc1)c1cc(COc2c(F)cccc2F)on1	9	14	7	38*	3	-18
O=C(OCc1nnc(-c2ccccc2)o1)c1ccc([N+](=O)[O-])s1	10	7	15	77*	9	86*
O=C(/C=C/c1ccccc1O)c1ccco1	-8	-8	7	-11	10	nt
CCO/C=C1/C(=O)N(Cc2ccccc2)C(=O)c2ccccc21	-20	9	1	95*	0	108*
Cc1ccc([C@H]2C(C(=O)O)=CC[C@@H](c3ccc(C(C)C)cc3)N2S(=O)(=O)c2ccc(C)cc2)cc1	-8	-11	0	38*	18	19
Clc1ccc2c(N/N=C/c3ccccc3Br)ccnc2c1	nt	nt	nt	-3	nt	nt
Cc1ccc(-n2cc(C(=O)NCc3ccco3)nn2)cc1C	-8	nt	nt	nt	nt	nt
O=C(COC(=O)c1ccc([N+](=O)[O-])s1)Nc1cccc(S(=O)(=O)NC2=NCCCCC2)c1	6	20	3	58*	26	35*
O=C(O)C1=CCC(c2ccc(Cl)c(Cl)c2)N(S(=O)(=O)c2ccc(F)cc2)C1c1cccc(F)c1 (centres undefined)	nt	nt	nt	37*	nt	-10
Cc1[nH]c2ccccc2c1C(=O)CN1CCN(C/C=C/c2ccccc2)CC1	14	-7	nt	20	-6	nt
O=C(NCc1cccs1)C(=O)NC[C@H](O)C1CCCCC1	-3	nt	nt	nt	nt	nt
Cc1ccc(S(=O)(=O)Nc2cc(Cl)c(O)c3ncccc23)cc1	45*	nt	nt	30*	nt	-3
CCC(=O)NC1=C(Cl)C(=O)C(NC(=O)CC)=C(Cl)C1=O	-17	nt	nt	97*	nt	9
Cc1ccc(F)cc1-c1cc(C(=O)NCc2cc(C(F)(F)F)cc(C(F)(F)F)c2)[nH]n1	nt	nt	nt	30*	nt	5
S=c1[nH]nc(C2CCCCC2)n1/N=C/C=C/c1ccccc1	nt	nt	nt	32*	nt	8
COc1ccc(-c2cc(=O)[nH][nH]2)cc1OC	-22	-1	10	60*	5	-19
O=C(c1ccc2ncsc2c1)N1CC(c2nc(-c3ccc[nH]c3=O)no2)C1	2	nt	nt	nt	nt	nt
CCOC(=O)c1cnc(Nc2ccccc2)nc1C(F)(F)F	-29	51	6	34*	3	-4
CC(C)(C)C(=O)NCCC(O)C1CCOCC1 (centres undefined)	9	nt	nt	nt	nt	nt
CCOc1cccc2sc(NC(=O)C(C)C)nc12	-9	nt	nt	nt	nt	nt
CN1CCc2c(sc3c2c(=O)n(-c2ccccc2)c2nnc(SCc4ccccc4)n32)C1	-15	-6	-1	31*	3	-7
COC1(CNC(=O)C(=O)Nc2ccc3c(c2)CCCN3C(=O)c2cccs2)CCSC1 (centres undefined)	8	nt	nt	nt	nt	nt
O=C(CCn1ccc(=O)[nH]c1=O)Nc1cnn(C2CCOC2)c1 (centres undefined)	6	nt	nt	nt	nt	nt
COc1ccc(CCNC(=O)CSc2nc(N)c(C#N)c(-c3cccs3)c2C#N)cc1OC	-17	8	-2	32*	5	-4
SMILES	SSB-PriA inh	Sa ugtP lethal	Mtb hypoxia inh	CCHF vOTU inh-1	Sa RN4220 lethal	CCHF vOTU inh-2
N#Cc1cccc(C(=O)N2CCC(CSCc3ccco3)CC2)c1	3	nt	nt	nt	nt	nt
Cc1ccc(OC/C(O)=C(\C#N)c2nc3ccccc3s2)cc1	-1	84*	14	0	78	nt
CCC(=O)Nc1ccc(SCC(=O)NCc2cccc(OC)c2)nn1	-7	nt	nt	nt	nt	nt
Cc1ccccc1S(=O)(=O)N1[C@@H](c2ccc(Cl)cc2)C(C(=O)O)=CC[C@H]1c1ccc(Cl)cc1	4	20	2	32*	14	7
O=C(O)CC(NC(=O)C1c2ccccc2Oc2ccccc21)c1ccc(OC2CCCC2)cc1 (centres undefined)	-6	27	2	33*	-4	1
COCCn1c(-c2ccc(Cl)cc2)cnc1SCC(=O)NCCc1ccc(OC)c(OC)c1	16	10	13	30*	4	-16
O=C1NC[C@H](Cc2ccccc2)N(C[C@@H]2CCCN2C[C@H](Cc2ccccc2)N2C[C@H](Cc3ccccc3)N(CC3CCCCC3)C(=O)C2=O)C1=O	nt	nt	nt	30*	nt	3
